Among the data in PubChem BioAssay (EPA / NIEHS) are outcome values, retold here.

Inconclusive results are not listed. Active and inactive are the calls of the source. How the source made its calls: active means hit-call score of the fitted dose curve at least 0.9, where 1 is the maximum; inconclusive means response in the unintended direction; inactive means score below 0.9.

The target of the assay is Hepatocyte nuclear factor 4-alpha (Homo sapiens) (UniProt P41235). As to the kind of experiment: ATG_HNF4a_TRANS: Attagene TRANS-FACTORIAL HepG2 Assay for human Hepatocyte Nuclear Factor 4 alpha (HNF4a) (AID 2282982). The note with it: HepG2 HNF4a transactivation reporter, mRNA readout. As for the experimental part: ATG_TRANS is a cell-based, multiplexed-readout assay that uses HepG2, a human liver cell line, with measurements taken at 24 hours after chemical dosing in a 24-well plate.ATG_HNF4a_TRANS is one of 30 assay component(s) measured or calculated from the ATG_TRANS assay. It is designed to make measurements of mRNA induction, a form of inducible reporter, as detected with fluorescence intensity signals by Reverse transcription polymerase chain reaction (RT-PCR) and Capillary electrophoresis technology.Data from the assay component ATG_HNF4a_TRANS was analyzed into 1 assay endpoint. This assay endpoint, ATG_HNF4a_TRANS, was analyzed in the positive analysis fitting direction relative to DMSO as the negative control and baseline of activity. Using a type of inducible reporter, measures of mRNA for gain-of-signal activity can be used to understand the reporter gene at the transcription factor-level as they relate to the gene HNF4A. Furthermore, this assay endpoint can be referred to as a primary readout, because this assay has produced multiple assay endpoints where this one serves a reporter gene function. To generalize the intended target to other relatable targets, this assay endpoint is annotated to the nuclear receptor intended target family, where the subfamily is orphan.
Chain of Hepatocyte nuclear factor 4-alpha (Homo sapiens) (P41235 whole entry, looked up): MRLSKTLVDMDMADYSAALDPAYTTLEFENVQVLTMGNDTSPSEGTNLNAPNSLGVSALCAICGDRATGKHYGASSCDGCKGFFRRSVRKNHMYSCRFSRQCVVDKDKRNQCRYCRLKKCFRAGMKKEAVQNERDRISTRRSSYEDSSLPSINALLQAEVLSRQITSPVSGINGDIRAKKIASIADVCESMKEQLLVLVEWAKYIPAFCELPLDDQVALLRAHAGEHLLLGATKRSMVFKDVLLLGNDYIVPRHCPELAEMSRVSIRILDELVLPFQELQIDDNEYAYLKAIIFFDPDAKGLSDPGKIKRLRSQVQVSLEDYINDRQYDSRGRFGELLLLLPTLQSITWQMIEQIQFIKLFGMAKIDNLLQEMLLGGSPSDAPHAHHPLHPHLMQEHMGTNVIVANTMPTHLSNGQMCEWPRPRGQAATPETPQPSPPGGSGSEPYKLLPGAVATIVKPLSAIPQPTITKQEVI
Human liver HepG2 cells are transiently transfected with multiple reporter transcription units (MRTUs) in 6-well plates using FuGene 6 reagent (Roche; 3 ml FuGene/1 mg DNA). The MRTU constructs are regulated by a cis-regulating element (promoter). […] A major difference between the CIS and TRANS system is that in CIS activities of endogenous TFs are measured, whereas the TRANS assay evaluates changes in activities of exogenous, chimeric NR-Gal4 proteins. […] At the end of 24 hour incubation, total RNA was isolated using TriZol reagent (Invitrogen). The isolated RNA is then reverse-transcribed using oligo(dT) primer and Mo-MLV reverse transcriptase (Invitrogen) with DNAse I (Ambion) treatment for 30 min. The one-tenth of the produced cDNA was amplified by PCR using Taq DNA polymerase (Invitrogen) and two reporter sequence-specific primers. The PCR products were fluorescently labeled by primer extension with 6-arboxyfluorescein (6-FAM) 5'-labeled reporter sequence-specific primer (2 min at 95 C, 20 s at 68 C and 10 min at 72 C) and these products were digested with 5U of HpaI (New England Biolabs) for 2h at 37 C. The fragments were purified using Qiaquick PCR columns (Qiagen), analyzed on an ABI 3130xL genetic analyzer (Applied Biosystems) with peak positions identified by using a set of X-rhodamine (ROX)-labeled MapMarker1000 molecular weight standards (BioVentures). The raw capillary electrophoresis data was processed using Attagraph software (Attagene).
On to `CC(C)=CCCC(C)=CC=O`, for which the compound was classed as inactive.

For the compound `COC(=O)CC(=O)OC`, the result was inactive. `Cn1cnc([N+](=O)[O-])c1Sc1ncnc2nc[nH]c12`: the call was inactive. In the case of `CC1(C)C(=O)N(Br)C(=O)N1Br` it was “inactive”.

`CC(C)=CCCC(C)CCO` (centres undefined): the result was inactive. On to `CCCC(=O)OCC`, for which the outcome was inactive. In the case of `C=CC(=C)CCC=C(C)C` it was “inactive”; in that of `CC(C)CCCCCCCOC(=O)CCCCC(=O)OCCCCCCCC(C)C`, “inactive”. For `C1N2CN3CN1CN(C2)C3`, the compound was called inactive. For `CC[C@H]1CC[C@H](NCc2cc3c(cc2OC)[C@H]2C[C@H]2C(=O)N3C)[C@H](c2ccccc2)N1`, the outcome was inactive. For the compound `Nc1ccc(Nc2ccccc2)cc1`, the compound was called inactive. Consider `On1ccccc1=S`, for which the compound was classed as inactive. On to `Fc1ccccc1[C@@H](F)COC1CCC(Nc2ncnc3[nH]ncc23)CC1` (some centres undefined), for which the compound was called inactive. Take `COCCOc1cc2cc(C(=O)NC3CCN(C(C)C)CC3)n(CC(=O)Nc3ccc(Cl)cn3)c2cn1`: the compound was classed as inactive.

Turning to `C[C@](N)(Cc1ccc(O)c(O)c1)C(=O)O`, the call was inactive. In the case of `Oc1ccc2c(c1)-c1ccccc1C2` it was “inactive”; in that of `COc1cccc(-c2ccc(/C=C\CN3CCCCCC3)cc2Cl)c1`, “inactive”; in that of `Cc1ccc(S(=O)(=O)O)cc1C`, “inactive”.

Regarding `CNCc1ccc(NC(=O)c2c[nH]c3c2C(=O)CCC3)cc1`, the compound was classed as inactive. For `Cn1c(=O)cc(Oc2ccc(F)cc2F)c2cnc(NCC(C)(C)O)nc21`, the compound was called inactive. Regarding `O=C1OC(=O)C2C3C=CC(C3)C12` (centres undefined), the call was inactive. Consider `CC[C@H](C)C(=O)O[C@H]1C[C@@H](C)C=C2C=C[C@H](C)[C@H](CC[C@@H]3C[C@@H](O)CC(=O)O3)[C@H]21`, for which the outcome was inactive. In the case of `CC(C)CCO`, the compound was called inactive. For `O=c1n(CC2CO2)c(=O)n(CC2CO2)c(=O)n1CC1CO1` (centres undefined), the compound was called inactive.

Take `COC(=O)c1c(Cl)c(Cl)c(C(=O)OC)c(Cl)c1Cl`: the result was inactive.

`CCCCCCCCO`: the compound was called inactive. Take `COc1ccc(-n2nc(C(F)F)cc2-c2ccc(S(C)=O)cc2)cc1` (centres undefined): the compound was classed as inactive. Take `CCCCC(CC)COC(=O)CCCCCCCCC(=O)OCC(CC)CCCC` (centres undefined): the outcome was inactive.

With `CCc1cc(SCc2sc(-c3ccc(C(F)(F)F)cc3)nc2CN2CCN(c3ccc(OC)cc3)CC2)ccc1OCC(=O)O`, the compound was called inactive. On to `COCCOCCOCCOC`, for which the call was inactive.

As to `Cn1c(=O)c2c(ncn2C)n(C)c1=O`, the compound was called inactive.

Consider `O=C(OC[C@H]1O[C@@H](OC(=O)c2cc(O)c(O)c(OC(=O)c3cc(O)c(O)c(O)c3)c2)[C@H](OC(=O)c2cc(O)c(O)c(OC(=O)c3cc(O)c(O)c(O)c3)c2)[C@@H](OC(=O)c2cc(O)c(O)c(OC(=O)c3cc(O)c(O)c(O)c3)c2)[C@@H]1OC(=O)c1cc(O)c(O)c(OC(=O)c2cc(O)c(O)c(O)c2)c1)c1cc(O)c(O)c(OC(=O)c2cc(O)c(O)c(O)c2)c1`, for which the call was inactive. In the case of `O=C(O)c1cccc(N(Cc2cccnc2)c2ccc(OC(F)F)c(OC(F)F)c2)c1` it was “inactive”; in that of `O=C(O)c1cc(N=Nc2ccc(S(=O)(=O)Nc3ccccn3)cc2)ccc1O`, “inactive”. As for `CCCN(C1CCN(C(=O)C2CCNCC2)CC1)[C@@H]1CCc2ccc(OC)cc2C1`, the call was inactive. Consider `CCCCC(CC)COC(=O)c1ccc(C(=O)OCC(CC)CCCC)cc1` (centres undefined), for which the compound was called inactive. As to `Cc1ccc(N)cc1O`, the result was inactive. Take `O=C(O)CCN(C1(C(=O)NO)CCCC1)S(=O)(=O)c1ccc(Oc2ccc(F)cc2)cc1`: the compound was classed as inactive.

On to `CC(=O)OC[C@H]1O[C@@](COC(C)=O)(O[C@H]2O[C@H](COC(C)=O)[C@@H](OC(C)=O)[C@H](OC(C)=O)[C@H]2OC(C)=O)[C@@H](OC(C)=O)[C@@H]1OC(C)=O`, for which the outcome was inactive.
